# In all, about 53,000 sequences went through this assay and about 3,700 (7%) were called active. This excerpt belongs to a sample that is enriched for actives. Unmarked numbers belong to inactive results.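 How the source made its calls: active means gene knockdowns whose robust z-score for IL-1 alpha signal is at least 2 or at most -2, so actives lie on both sides; inactive means the rest.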
# Assay: Components of the Cytosolic LPS Sensing Pathway: Gene Identification via Genome-wide siRNA Screen;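 further: robust z of the log signal after scaling to non-targeting control siRNA wells of the plate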
# Details: RAW264.7 macrophages, IL-1a HTRF, actives lie on both sides, screened at 100 nM (by protocol), cells primed 5 h with Pam3CSK4 first
# Outline: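 Three distinct siRNAs per gene were tested singly at 100 nM in RAW264.7 macrophages. Following Pam3CSK4 priming and 24 hour LipidA transfection, IL-1a secretion was read by HTRF.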
row,Sequence,z-score
1,GGAUUCGAGUGGUAACAAGTT against Nmral1,0.617
2,GGAUGUGAAACAUGCUUUUTT against Olfr1030,0.536
3,GGGAAGACAAGAACAACUUTT against Pitrm1,0.756
4,GCGAUUGUCCAAGAAUUCCTT against Crcp,0.822
5,GGCUUAAGCAGACGUGUCATT against Lhx8,-2.14 (active)
6,GGUGGAGAAAAAUGCAACATT against Clnk,-0.429
7,GGUGCAAACAGACACCAGATT against Dct,-0.982
8,GCAUCGUCUAUAUUUUUGGTT against Timm50,-1.56
9,GGCCUUUGGUACAUGUAGUTT against Olfr692,0.557
10,GCCAAGUCUGCUUCACGAGTT against Nyap1,1.82
11,CCAACAUCGAGCUAGCCACTT against Psma5,-2.28 (active)
12,GGAAGUUGUAGGAGAAAACTT against Rnf214,-0.624
13,CCUGGAAUGUAUUUGUUAUTT against Nkain2,0.0256
14,GUGGCGAUAUCCAGAGAUGTT against Vmn1r18,0.261
15,CCUUAGGAUAGAAACAAAGTT against Mypn,1.01
16,GGUACGAAGUCAAAGUGAATT against Dnmt3l,0.0494
17,GGCUCCAUCAAGAAAAGUUTT against Usp21,0.681
18,GGUGUCAGCGAAAAGCAGUTT against Ring1,-2.2 (active)
19,CCUAUCAGACUGUAAUAAGTT against Kdm2b,-0.404
20,GGUAAAAAACCAAGAACAATT against Ednrb,2.17 (active)
21,GGUUCUACAGAUGUUUUCUTT against Tnfrsf22,3.84 (active)
22,GGAGAAAGACCAUUACUGUTT against Ly6e,1.63
23,GAAAUUUCCUAGAUGACUCTT against Vmn1r199,-0.447
24,GGAAGGAGAGACCAUUGAGTT against Nudt1,-1.48
25,GGCUUUCAGAGUUAACAAATT against Ptpn4,-0.727
26,GCAAUAGGCAAUCUGGGAUTT against Olfr52,0.504
27,GGCAUUUCAUAGAGAGAAUTT against LTO1,-2.21 (active)
28,GCAGUACGAAAUGGUAUACTT against Chd6,-1.7
29,GGCGACACAAUAAGACAGATT against Wdr19,0.648
30,GCCAGCUACUCUCUUGAGATT against Olfr419,-1.03
